Rows were chosen to be rich in hits. Some 7.9% of all compounds tested hit in one or more screens of this group.
HT1080NT lethal: qHTS for induction of synthetic lethality in tumor cells producing 2HG: qHTS for the HT-1080-NT fibrosarcoma cell line; Potency, µM (doses to about 46.1 µM), without a hit: at the top dose activity, negative = less viability, most hits filed as cytotoxic; HT-1080-NT fibrosarcoma viability, CellTiter-Glo ATP luminescence, 48 h; actives 1.6% (n = 360,000);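 also: NT is the 2HG producing partner of a matched IDH1 knockdown line; 0% = DMSO-treated cells and -100% = media-only wells without cells; nearly all actives have a fitted effect of over 55% in size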
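HT-1080-NT fibrosarcoma cells (2HG-overproducing), 750 cells/well in RPMI with 5% FBS, dosed after 2 h and incubated 48 h at 37C. CellTiter-Glo luminescence normalized to DMSO and no-cell wells; concentration-response curves fitted and classed.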
HT1080 IDH1KD tx: qHTS for induction of synthetic lethality in tumor cells producing 2HG: qHTS for the HT-1080-IDH1KD cell line; Potency, µM (series often up to 46.1 µM), inactives show at the highest dose activity, negative = toxicity, usual class: cytotoxic; HT-1080 IDH1 knockdown viability, ATP luminescence, 48 h; AID 686971, 2013; actives 2% (n = 360,000);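 also: 0% = DMSO wells and -100% = cell-free medium wells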
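After a 2 h attachment period, IDH1KD HT-1080 cells took pin-transferred compound for 48 h at 37 °C; ATP-based luminescence after 10 min room-temperature reagent incubation reported viability.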
MCF10A rereplic: A quantitative high throughput screen for small molecules that induce DNA re-replication in MCF 10a normal breast cells | MCF 10A DNA re-replication, Hoechst nuclear intensity, 48 h | Potency, µM (series often up to 46.1 µM), for the others: top-dose activity, positive = re-replication, usual class: activators | actives 2.9% (n = 350,000); also: % of control where 0% means no effect; nearly all actives have a fitted effect of over 50% in size
KB-3-1 tox: qHTS assay for MDR1-selective chemotherapeutics: Primary screen using the parental adenocarcinoma cell KB-3-1; KB-3-1 viability, CellTiter-Glo ATP luminescence, 72 h; Potency, µM (top dose mostly 46.1 µM), actives largely listed as cytotoxic; actives 1.4% (n = 400,000); also: % is scaled to controls: 0 for no effect and ±100 for the full control effect; nearly all actives have a fitted effect of over 60% in size
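Screening of KB-3-1 cells (DMEM, 10% FBS, phenol-red free) ran from lowest to highest compound concentration; after 72 h at 37 °C viability was read luminescently and curves fitted.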
KB-V1 cytotox: qHTS assay for MDR1-selective chemotherapeutics: Primary screen using the drug-selected MDR subline cells KB-V1 | KB-V1 MDR cells viability, CellTiter-Glo, 72 h | Potency, µM (highest dose often 46.1 µM), most hits filed as cytotoxic | actives 3.4% (n = 400,000) | AID 1347076, 2019; also: % is scaled to controls: 0 for no effect and ±100 for the full control effect; nearly all actives have a fitted effect of over 60% in size
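Compound-treated KB-V1 multidrug-resistant cells, 72 h, 37 degrees C; viability by CellTiter-Glo. Fitted qHTS curves give the values.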
SW480 rereplic: A quantitative high throughput screen for small molecules that induce DNA re-replication in SW480 colon adenocarcinoma cells; actives 1.8% (n = 340,000); SW480 DNA re-replication, Hoechst DNA content imaging, 48 h; AID 624297, 2012; Potency, µM (top dose mostly 46.1 µM), for inactives: at the top dose re-replication activation, most hits filed as activators; also: % of control where 0% means no effect; nearly all actives have a fitted effect of over 55% in size
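Compounds, transferred as 23 nL by pin tool, were incubated with cells for 48 hr; DNA content per nucleus was then quantified by Hoechst staining and fluorescence plate imaging.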
* = called active by the depositor; i = inactive; ? = inconclusive; · = no result shown; ! = not active in a repeat; [ ] = another dose, or the depositor's remark. Calls follow the shape of the dose curve; as a rule, active = well fitted curve in the direction sought with a large enough effect; inconclusive = small, poorly fitted or top-dose-only effect, or another doubt; inactive = no such curve, though single readings can be large; an effect the other way counts as inactive or inconclusive. Potency is read from the fitted curve at half-maximal effect.

SMILES	HT1080NT lethal	HT1080 IDH1KD tx	MCF10A rereplic	KB-3-1 tox	KB-V1 cytotox	SW480 rereplic
COc1cc2c3nnc(-c4ccc(F)cc4)c-3cn(Cc3ccc(C)cc3)c2cc1OC	-1.3%	-13.9%	?	?	i	1.0%
COc1ccc(C)cc1NC(=O)Cn1cc(S(=O)(=O)N2CCC(C)CC2)c2ccccc2c1=O	·	·	·	i	i	·
O=C(COCc1cc(-c2ccc(F)cc2)on1)Nc1cccc(C(F)(F)F)c1	·	·	·	i	i	·
CSc1ccc(/C=N\Nc2nncn2N)cc1	?	20.6µM*	?	i	i	7.4%
CN1CCN(C=NC2=NN(c3cccc(C(F)(F)F)c3)CC2)CC1	-2.6%	-19.2%	6.5%	?	10.3µM*	-2.5%
CCOC(=O)C1=C[C@@H](c2ccccc2)N(S(=O)(=O)c2ccc(C)cc2)[C@H]1c1ccc(F)cc1	8.4%	-1.3%	·	i	?	·
CCN(CC)c1ccc(NC(=O)c2cnccn2)cc1S(=O)(=O)Nc1ccc(OC)cc1	-3.1%	-6.9%	?	?	4.11µM*	?
COc1cc2c(cc1OC)C(C)N(C(=O)c1cc3ccccc3o1)CC2 (centres undefined)	?	5.62µM*	3.4%	i	i	10.9%
Cc1c(C#N)c(NC(=O)CCl)n(Cc2cccs2)c1C	16.4µM*	?	?	?	?	5.8µM*
CCn1nc(C(=O)OCC(=O)c2ccc(F)cc2)c2ccccc2c1=O	2.9%	-1.5%	1.6%	i	i	-4.3%
O=C1C2C3C=CC(CO)(O3)C2C(=O)N1c1ccccc1-c1ccccc1 (centres undefined)	3.16µM*	1.58µM*	7.31µM*	i	i	10.3µM*
C=CCc1ccccc1OCCSc1nc(-c2cccs2)nc2cc(=O)[nH]n12	·	·	·	?	i	·
CCCCN(C)c1nc(-c2ccco2)c2c(c1C#N)CC(C)(C)OC2	?	-21.6%	?	i	i	16.4µM*
COc1cc(/C=N\Nc2nncn2N)ccc1OC(C)=O	?	?	?	i	i	?
Cc1ccc(C)c(N2CCN(C(=O)c3cccn3-c3nnc(N4CCCCC4)s3)CC2)c1	·	·	·	i	i	·
O=C(Cn1c(SCc2ccccc2F)nc2ccncc21)Nc1ccccc1C(F)(F)F	·	·	·	i	i	·
O=C(Nc1ccc(F)cc1F)c1cc2c(=O)n3ccccc3nc2s1	·	·	·	i	i	·
Cc1oc(-c2ccc(Cl)cc2)nc1Cn1c(=O)cc(-c2ccccc2)c2c(C)nn(C)c21	·	·	·	i	i	·
Cc1c(/C=N/NC(=O)c2ccccc2O)c2ccccn2c1C(=O)c1ccc(F)cc1	?	?	6.51µM*	?	?	19.6%
COc1ccccc1N1CCN(c2ccc(-c3nc(-c4ccccc4)no3)cc2[N+](=O)[O-])CC1	·	·	·	i	i	·
O=C(Nc1ccccc1Sc1ccccc1)c1cnn2c1NC(=C1CC1)C=C2C(F)(F)F	0.1%	4.2%	·	·	·	·
COc1ccc(NC(=O)CSc2nc3ccc(OC)cc3[nH]2)cc1	0.2%	-0.5%	-2.7%	i	i	-6.9%
CCN(C(=O)COC(=O)c1cc(-c2cccc3ccccc23)nc2ccccc12)C1CCS(=O)(=O)C1 (centres undefined)	-1.4%	-10.1%	4.4%	i	18.4µM*	10.7%
CC1(C)Cc2c(sc(/N=C/N3CCCCCC3)c2C#N)C(C)(C)N1	-6.6%	?	16.4µM*	?	i	0.5%
CCN(Cc1ccccc1)C(c1cc2cc(C)ccc2[nH]c1=O)c1nnnn1CCOC (centres undefined)	5.3%	0.6%[9.24 µM]	0.7%	?	16.4µM*	2.8%
SMILES	HT1080NT lethal	HT1080 IDH1KD tx	MCF10A rereplic	KB-3-1 tox	KB-V1 cytotox	SW480 rereplic
COc1cccc(OCCSc2nc3ccccc3n2CC(=O)N2CCOCC2)c1	·	·	·	i	i	·
COC(=O)NC(NC(=S)Nc1ccc([N+](=O)[O-])cc1)C(Cl)(Cl)Cl (centres undefined)	-9.7%	-5.7%	23.1%	?	20.6µM*	15.8%
CN1CCN(c2ccccc2NC(=O)c2ccc(OCc3ccccc3)cc2)CC1	?	23.1µM*	11.0%	?	?	?
CC(C)(C)C(=O)Cn1c(=N)n(Cc2ccccc2Cl)c2ccccc21	-10.7%	-20.9%	14.3%	?	i	?
COc1ccc(OC)c(NC(=O)CS(=O)(=O)Cc2nc(-c3ccc(C)cc3)oc2C)c1	·	·	·	i	i	·
COc1cc(/C=N/N(c2ccccc2)c2ccccc2)ccc1O	18.4µM*	16.4µM*	?	?	i	?
COc1ccc(NC(=O)COC(=O)c2c(NC(C)=O)sc(C)c2C)cc1	0.7%	-7.1%	·	?	i	·
CCc1cc[n+](C2=C([O-])c3ccccc3C(=O)/C2=N\S(=O)(=O)c2cccs2)cc1	18.4µM*	18.4µM*	?	i	i	4.61µM*
COc1cc2nc(NCc3ccccc3)n3nc(-c4ccccc4)nc3c2cc1OC	·	·	·	i	i	·
COc1ccc(CCNc2oc(Cc3cccc4ccccc34)nc2C#N)cc1OC	-22.6%	-22.7%	5.5%	?	18.4µM*	0.6%
N#Cc1c(NC(=O)CSc2nnc(-c3ccncc3)n2CC2CCCO2)sc2c1CCCC2 (centres undefined)	-1.9%	0.0%	-1.0%	i	i	0.1%
O=C(Cc1cccs1)Nc1nnc(Cc2ccccc2)s1	-12.7%	2.5%[9.24 µM]	15.2%	i	?	-2.6%
COc1ccc(OC)c(NC(=O)CSc2nnc(-c3ccncc3)s2)c1	-8.0%	1.1%	0.0%	·	·	-1.3%
COc1ccc(NC(=O)N[C@H]2CC[C@@H](CC(=O)NC3CCC3)O[C@@H]2CO)cc1	21.9%	20.7%	·	i	i	·
COc1cc(S(=O)(=O)Nc2c(C)cc(C)cc2C)ccc1Cl	-12.8%	-7.8%	8.8%	i	18.4µM*	3.0%
COc1ccc(-c2nc(SC(C)C(=O)NCC3CCCO3)n[nH]2)cc1 (centres undefined)	?	?	13µM*	?	i	16.4µM*
Cc1cc(CC(=O)O)n(C)c1C(=O)c1ccc(Cl)cc1	0.1%	-4.0%	29.9µM*!	i	i	-53.1%
